Experimental data taken from PubChem BioAssay (Tox21).
Several values for one entry are separate records, joined by “and”; a condition that tells them apart may be missing. Identical values can stand only once. Records with an inconclusive call do not appear. Activity calls are given as the source filed them. Calls come from the whole dose curve; as a rule, active = well fitted cell-killing curve with a large enough effect in the repeat runs; inconclusive = weak or mixed curves, or effect the other way; inactive = no such curve, though single readings can be large or run the other way.

Test: qHTS assay to identify small molecule antagonists of the glucocorticoid receptor (GR) signaling pathway - cell viability counter screen (AID 720693); note: nearly all actives have a fitted effect of over 55% in size; for viability change, negative = cytotoxic: % is set by controls: 0 for no effect and ±100 for the full control effect
Details: GR-bla HeLa viability, CellTiter-Glo luminescence, 18 h, with 5 nM dexamethasone present; series mostly up to 58.5 µM; viability change, negative = cytotoxic: at the top concentration
Potency is the fitted concentration of half-maximal effect.

| Compound | viability change, negative = cytotoxic | Potency |
| --- | --- | --- |
| CC(C)(C)OO | 10.6% (inactive) | – |
| CCOC(=O)OC1=C(c2cc(C)ccc2C)C(=O)NC12CCC(OC)CC2 (configuration not stated) | -14.1% (inactive) | – |
| C[C@]12Cc3nonc3C[C@@H]1CC[C@@H]1[C@@H]2CC[C@@]2(C)[C@H]1CC[C@]2(C)O | -23.3% (inactive) | – |
| c1ccc(OCC2CO2)cc1 (configuration not stated) | 17.9% [at 78.9 µM] (inactive) | – |
| C[C@]12CC[C@@H]3c4ccc(OC(=O)N(CCCl)CCCl)cc4CC[C@H]3[C@@H]1CC[C@@H]2O | -0.758% (inactive) | – |
| O=C(CCCN1CCC2(CC1)C(=O)NCN2c1ccccc1)c1ccc(F)cc1 | 15.4% (inactive) | – |
| CCC[CH2][Sn]([CH2]CCC)([CH2]CCC)[O]C(=O)c1ccccc1 | – | 1.55 µM (active) |
| CC(=O)O[C@H]1CC[C@@]2(C)C(=CC[C@@H]3[C@@H]2CC[C@]2(C)C(=O)CC[C@@H]32)C1 | 1.4% [at 27 µM] (inactive) | – |
| CC(C)CCCCCCCOP(=O)(Oc1ccccc1)Oc1ccccc1 | 0.163% [at 78.9 µM] (inactive) | – |
| O=C(O)COc1nc(Cl)c(Cl)cc1Cl | 27.9% [at 78.9 µM] (inactive) | – |
| O=C(CBr)c1ccc(O)cc1 | 5.72% (inactive) | – |
| CC(C)(C)c1ccc(CSc2cnn(C(C)(C)C)c(=O)c2Cl)cc1 | 0.408% (inactive) | – |
| COc1ccc(/C(=C/C(=O)N2CCOCC2)c2ccc(Cl)cc2)cc1OC | -6.21% (inactive) | – |
| S=C(SSC(=S)N1CCCCC1)N1CCCCC1 | -5.82% (inactive) | – |
| Cc1ccc(OP(=O)(Oc2ccccc2)Oc2ccccc2)cc1 | -4.27% [at 78.9 µM] (inactive) | – |
| ClC1=C(Cl)[C@]2(Cl)[C@H]3[C@H]([C@H]4C=C[C@H]3C4)[C@@]1(Cl)C2(Cl)Cl | -8.8% (inactive) | – |
| COP(=S)(OC)Oc1cc(Cl)c(Br)cc1Cl | -14.9% (inactive) | – |
| CCN(CC)c1c([N+](=O)[O-])cc(C(F)(F)F)c(N)c1[N+](=O)[O-] | 18.6% (inactive) | – |
| Clc1ccc(-c2ccc(Cl)c(Cl)c2Cl)c(Cl)c1Cl | 5.57% (inactive) | – |
| FC(F)(F)c1cccc(C2=CCN(CCc3ccc4ccccc4c3)CC2)c1 | -16.7% (inactive) | – |
| CCCN(CC)CC1COC2(CCC(C(C)(C)C)CC2)O1 (configuration not stated) | 5.62% (inactive) | – |
| CN(C)C(=S)[S-].CN(C)C(=S)[S-].[Cu+2] | – | 2.67 µM (active) |
| Clc1ccc(C(c2ccc(Cl)cc2)C(Cl)(Cl)Cl)cc1 | -7.97% (inactive) | – |
| O=[N+]([O-])c1c2ccccc2cc2ccccc12 | -20.8% (inactive) | – |
| Cc1c(Cl)c(=O)oc2cc(OP(=O)(OCCCl)OCCCl)ccc12 | 8.33% (inactive) | – |
| S=C=Nc1cccc2ccccc12 | -4.06% (inactive) | – |
| Nc1ccccc1C(=O)OC/C=C/c1ccccc1 | 1.81% (inactive) | – |
| c1ccc(Nc2ccc3ccccc3c2)cc1 | – | inactive |

Test: qHTS assay for identifying genotoxic compounds that show differential cytotoxicity against isogenic chicken DT40 cell lines with known DNA damage response pathways - wild type cell line (AID 743012); note: nearly all actives have a fitted effect of over 60% in size
Details: DT40 wild type chicken cells viability, CellTiter-Glo, 40 h; series mostly up to 68.4 µM; activity change, negative = cytotoxicity: at the top concentration
Summary of the method: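 Parental DNA repair-proficient DT40 cells, 300 per well, were pre-incubated ~0.5 h at 37 C/5% CO2, pin-dosed with compounds in DMSO, then incubated 40 h. Viability was read as CellTiter-Glo luminescence after 30 min at room temperature.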

| Compound | Potency |
| --- | --- |
| CC(C)C1CCC(Cc2ccc(Cl)cc2)C1(O)Cn1cncn1 (configuration not stated) | 19.1 µM (active) |
| Cc1cc(SCc2sc(-c3ccc(C(F)(F)F)c(F)c3)nc2C)ccc1OCC(=O)O | 54.5 µM (active) |
| O=C(Nc1ccc2[nH]ccc2c1)c1cc2cc(F)ccc2n1Cc1cccc(F)c1 | 19.3 µM (active) |
| Oc1ccc(C2(c3ccc(O)cc3)c3ccccc3-c3ccccc32)cc1 | 68.6 µM (active) |
| CC(=O)OC1(c2ccccc2)CCN(CCc2ccccc2)CC1 | 4.43 µM (active) |
| N#CCCC(Br)(C#N)CBr (configuration not stated) | 4.33 µM (active) |
| Clc1ccc(CSC(Cn2ccnc2)c2ccc(Cl)cc2Cl)cc1 (configuration not stated) | 10.1 µM (active) |
| CCCCCCCCCCCCBr | 27.3 µM (active) |
| CN(C)C(=S)S | 1.36 µM (active) and 1.37 µM (active) |

Test: qHTS assay for identifying genotoxic compounds that show differential cytotoxicity against isogenic chicken DT40 cell lines with known DNA damage response pathways - Rev3 mutant cell line (AID 743014); note: nearly all actives have a fitted effect of over 55% in size; for activity, negative = cytotoxicity: % is set by controls: 0 for no effect and ±100 for the full control effect
Details: chicken DT40 Rev3-/- viability, CellTiter-Glo, 40 h; series mostly up to 68.4 µM; activity, negative = cytotoxicity: at the top concentration

| Compound | Potency | activity, negative = cytotoxicity |
| --- | --- | --- |
| CC(C)C1CCC(Cc2ccc(Cl)cc2)C1(O)Cn1cncn1 (configuration not stated) | 13.5 µM (active) | – |
| CC(C)(C)OO | – | 3.45% (inactive) |
| CCOC(=O)OC1=C(c2cc(C)ccc2C)C(=O)NC12CCC(OC)CC2 (configuration not stated) | 30.6 µM (active) | – |
| C[C@]12Cc3nonc3C[C@@H]1CC[C@@H]1[C@@H]2CC[C@@]2(C)[C@H]1CC[C@]2(C)O | 13.3 µM (active) | – |
| CCC[CH2][Sn]([CH2]CCC)([CH2]CCC)[O]C(=O)c1ccccc1 | 0.154 µM (active) | – |
| CC(=O)O[C@H]1CC[C@@]2(C)C(=CC[C@@H]3[C@@H]2CC[C@]2(C)C(=O)CC[C@@H]32)C1 | inactive | – |
| O=C(O)COc1nc(Cl)c(Cl)cc1Cl | 57.4 µM (active) | – |
| Cc1cc(SCc2sc(-c3ccc(C(F)(F)F)c(F)c3)nc2C)ccc1OCC(=O)O | 34.4 µM (active) | – |
| O=C(CBr)c1ccc(O)cc1 | 68.6 µM (active) | – |
| O=C(Nc1ccc2[nH]ccc2c1)c1cc2cc(F)ccc2n1Cc1cccc(F)c1 | 27.3 µM (active) | – |
| CC(C)(C)c1ccc(CSc2cnn(C(C)(C)C)c(=O)c2Cl)cc1 | 0.0193 µM (active) | – |
| COc1ccc(/C(=C/C(=O)N2CCOCC2)c2ccc(Cl)cc2)cc1OC | 30.6 µM (active) | – |
| S=C(SSC(=S)N1CCCCC1)N1CCCCC1 | 0.531 µM (active) | – |
| COP(=S)(OC)Oc1cc(Cl)c(Br)cc1Cl | 61.1 µM (active) | – |
| Clc1ccc(-c2ccc(Cl)c(Cl)c2Cl)c(Cl)c1Cl | – | 10.5% (inactive) |
| Oc1ccc(C2(c3ccc(O)cc3)c3ccccc3-c3ccccc32)cc1 | 43.3 µM (active) | – |
| CCCN(CC)CC1COC2(CCC(C(C)(C)C)CC2)O1 (configuration not stated) | 0.686 µM (active) | – |
| CC(=O)OC1(c2ccccc2)CCN(CCc2ccccc2)CC1 | 4.43 µM (active) | – |
| N#CCCC(Br)(C#N)CBr (configuration not stated) | 6.11 µM (active) | – |
| Clc1ccc(C(c2ccc(Cl)cc2)C(Cl)(Cl)Cl)cc1 | 10.6 µM (active) and 7.75 µM (active) and 6.86 µM (active) | – |
| Clc1ccc(CSC(Cn2ccnc2)c2ccc(Cl)cc2Cl)cc1 (configuration not stated) | 11.4 µM (active) | – |
| CCCCCCCCCCCCBr | 13.7 µM (active) | – |
| S=C=Nc1cccc2ccccc12 | 60.5 µM (active) | – |
| c1ccc(Nc2ccc3ccccc3c2)cc1 | 54.2 µM (active) | – |
| CN(C)C(=S)S | 1.21 µM (active) and 1.72 µM (active) | – |
